# RORg inh: qHTS for inhibitors of ROR gamma transcriptional activity. Nuclear receptor ROR-gamma (Mus musculus), P51450. Drosophila S2 Gal4-RORgamma UAS-luciferase reporter, 20 h. Potency, µM (titrated, usually from 53.6 µM), without a hit: top-dose activity change, negative = inhibition, most hits filed as inhibitors. 5.4% of 310,000 active; note: nearly all actives have a fitted effect of over 60% in size
# Target sequence (P51450 whole entry, looked up, the tested form may be a part): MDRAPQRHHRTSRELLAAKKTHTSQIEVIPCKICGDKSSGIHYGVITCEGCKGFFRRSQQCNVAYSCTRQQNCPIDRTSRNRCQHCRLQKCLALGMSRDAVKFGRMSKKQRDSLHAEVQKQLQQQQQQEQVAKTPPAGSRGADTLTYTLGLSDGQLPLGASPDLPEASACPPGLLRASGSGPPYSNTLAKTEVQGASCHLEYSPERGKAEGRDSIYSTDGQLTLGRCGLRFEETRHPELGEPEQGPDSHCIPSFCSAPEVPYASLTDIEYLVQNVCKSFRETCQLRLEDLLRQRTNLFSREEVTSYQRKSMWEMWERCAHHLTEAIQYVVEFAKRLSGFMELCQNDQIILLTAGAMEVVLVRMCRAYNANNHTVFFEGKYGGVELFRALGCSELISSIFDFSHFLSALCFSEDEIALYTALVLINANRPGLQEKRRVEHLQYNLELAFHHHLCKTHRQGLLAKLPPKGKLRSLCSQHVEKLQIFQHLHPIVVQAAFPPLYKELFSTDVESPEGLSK
#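 Drosophila S2 cells stably expressing Gal4-DBD/mouse RORγ fusion under metallothionein promoter plus UAS-luciferase; compound 1 h, then 700 uM CuSO4 induction for 20 h at ambient temperature; inhibition read as reduced luminescence.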
# NPSR antag: qHTS Assay for Antagonists of the Neuropeptide S Receptor: cAMP Signal Transduction | Q6W5P4 | CHO-NPSR cells, cAMP TR-FRET, antagonist mode | Potency, µM (titrated, usually from 38.3 µM), without a hit: at the highest dose activity change, negative = inhibition, actives largely listed as inhibitors | 1% of 220,000 active; note: nearly all actives have a fitted effect of over 50% in size
# VP16 counter: VP16 counterscreen qHTS for inhibitors of ROR gamma transcriptional activity. Drosophila S2 Gal4-VP16 UAS-luciferase, luminescence, 20 h. Potency, µM (doses to about 53.6 µM), for inactives: at the highest dose activity, negative = inhibition, most hits filed as inhibitors. 3.5% of 310,000 active;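 note: Gal4-VP16 expression switched on by copper sulfate through the metallothionein promoter; nearly all actives have a fitted effect of over 50% in size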
# B2AR arrestin: qHTS assay of beta-arrestin-biased ligands of beta2-adrenergic receptor; Beta-2 adrenergic receptor (Homo sapiens), P07550; beta-arrestin recruitment to beta2AR, cell-based reporter; Potency, µM (titrated, usually from 46.1 µM), for the others: at the top dose activation, most hits filed as activators; 0.02% of 330,000 active;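 note: 0% = DMSO controls and full agonism = EC100 isoproterenol or metaproterenol; nearly all actives have a fitted effect of over 65% in size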
# Numbers without * were called inactive; ? = inconclusive; . = not tested or not shown; [ ] = another dose, or the depositor's remark. A selection: hits, their analogues and other compounds. The true share with any hit is near 5.7%. Calls come from the whole dose curve; as a rule, active = well fitted curve in the direction sought with a large enough effect; inconclusive = small, poorly fitted or top-dose-only effect, or another doubt; inactive = no such curve, though single readings can be large; an effect the other way counts as inactive or inconclusive. Unless noted, % is set by controls: 0 for no effect and ±100 for the full control effect; potency is the fitted concentration of half-maximal effect.
SMILES,RORg inh,NPSR antag,VP16 counter,B2AR arrestin
C/C(=N\NC(=S)Nc1cccc(C)c1)c1ccco1,?,-14%,-27%,0%
COc1cccc(-c2nnc(NC(C)=O)o2)c1,?,6%,?,0%
CCN1CCN(C(=O)NC(C(=O)NC2C(=O)N3C(C(=O)O)=C(CSc4nnnn4C)CSC23)c2ccc(O)cc2)C(=O)C1=O (stereo not given),0%,.,-8%,.
COc1ccc(NS(=O)(=O)c2cccc(NC(=O)c3ccc(S(=O)(=O)N4CCCCCC4)cc3)c2)cc1,-52%,-18%,3.2µM*,0%
CC(Cl)C(=O)Nc1cc(C(F)(F)F)ccc1N1CCOCC1 (stereo not given),10%,-15%,4%,-1%
CCOC(=O)C1CCN(S(=O)(=O)c2cccc(-c3cn4cc(C)ccc4n3)c2)CC1,-19%,-17%[46.1 µM],18µM*,0%
C=C(Br)Cn1c(CC)nc2ccccc21,-35%,-14%[46.1 µM],0%,-1%
CC1=NN(C(=O)c2ccccc2-n2cccc2)C(O)(C(F)(F)F)C1 (stereo not given),10µM*,6%,?,0%
CCn1c2ccccc2c2nnc(SCC(=O)c3ccccc3)nc21,13µM*,-21%[46.1 µM],4%,0%
O=C1c2cccc3cccc(c23)C(=O)N1CCN1CCN(CC(O)COc2ccc3ccccc3c2)CC1 (stereo not given),?,12%,11µM*,0%
CCOC(=O)c1c(NC(=O)c2ccnn2C)sc(C)c1C,9%,-10%,-13%,0%
S=C(Nc1ccc(Oc2ccccc2)cc1)NC1CCCC1,5µM*,-3%[46.1 µM],5µM*,0%
CCOC(=O)COc1cc2oc(=O)cc(C)c2cc1[N+](=O)[O-],-5%,-16%,-1%,-1%
Cc1onc(-c2ccccc2)c1C(=O)Nc1nnc(N2CCCCCC2)s1,?,-20%[46.1 µM],0.35µM*,-1%
S=C(Nc1ccccc1Oc1ccccc1)NC1CCCC1,3.2µM*,-39%,7.1µM*,6%
CCCn1c(C)nc2c(N3CCOCC3)nc(C)nc21,-23%,.,-3%,.
S=C(NCc1ccccc1)NN1CCOCC1,?,18%,3%[10 µM],0%
Cc1ccc(Cl)cc1NC(=O)CCC(=O)NCc1ccco1,8%,.,2%,0%
O=C(NCc1ccc(F)cc1F)Nc1cnccc1C(F)(F)F,-9%,.,-5%,0%
COCCn1c(C)cc(C(=O)CSc2nc3ccccc3s2)c1C,14µM*,-9%,5µM*,-1%
C=CCn1c(SCCN2C(=O)c3ccccc3C2=O)nc2scc(-c3ccccc3)c2c1=O,2%,13µM*,-4%,0%
COc1cccc(C2NC(=O)NC(C)=C2C(=O)OCC2CCCCC2)c1 (stereo not given),-4%,.,-5%,0%
Fc1cccc(NC(=S)NCc2ccccn2)c1,-36%[10 µM],8%,?,0%
O=C(Oc1ccc(Cl)c2cccnc12)N1CCCCC1,11%,-1%[46.1 µM],7%,0%
O=[N+]([O-])c1ccccc1/C=C/C=N/N1CCCCC1,-7%,-15%,20%,-1%
SMILES,RORg inh,NPSR antag,VP16 counter,B2AR arrestin
O=C(NNC1=C(C(=O)C(F)(F)F)CCC1)c1cccnc1,7.1µM*,-4%,11µM*,-1%
Cc1cccc(C(=O)NC(=S)Nc2ccccc2C(=O)O)c1,1%,10%,-10%,-1%
COc1ccc(-c2csc(NC(=S)NC(=O)c3ccco3)n2)cc1Br,7.9µM*,.,?,0%
COc1ccc(CCC(=O)N2CCCSC2=Nc2ccc(C(C)=O)cc2)cc1,?,-29%[46.1 µM],-16%,0%
O=C1N/C(=N\N=C\c2ccc3ncccc3c2)SC1Cc1ccc(SC(F)F)cc1 (stereo not given),4%,-25%[46.1 µM],?,0%
CCOC(=O)c1nnc(-c2ccccc2)nc1Sc1c(Cl)cccc1Cl,-28%,?,18µM*,-1%
S=C1NCCc2ccccc2C1c1ccccc1Cl (stereo not given),7.9µM*,-2%[46.1 µM],3.5µM*,0%
Cc1ccc(-n2ncc3c(NNC(=O)c4ccco4)ncnc32)cc1Cl,3.2µM*,.,4µM*,0%
Cc1ccc(NC2CCCN(C(=O)c3cccs3)C2)cc1C (stereo not given),4%,.,-2%,0%
CC1CCCN(S(=O)(=O)c2ccc(NC(=O)C3CCN(C(=O)c4ccco4)CC3)cc2)C1 (stereo not given),?,.,0%,0%
Cc1cc(C(=O)Nc2ccccc2N2CCOCC2)ccc1[N+](=O)[O-],-21%,10%,-7%,0%
COc1ccc(NCc2nnc(SCC(=O)Nc3nc(-c4ccccc4)cs3)n2-c2ccccc2)cc1,8%,8%,5µM*,-1%
COc1ccc2nc3n(c(=O)c2c1)-c1cc(Cl)ccc1C(=O)NC3Cc1ccccc1 (stereo not given),.,.,.,3%
Cc1cc(C)n(CC(=O)N2c3ccccc3Sc3ccccc32)n1,7.1µM*,-24%[46.1 µM],-30%,0%
CC(=O)NC(=S)Nc1ccc(N2CCOCC2)c(S(=O)(=O)Nc2cc(Cl)ccc2Cl)c1,?,-14%,?,0%
O=C(CSCc1ccccc1)N/N=C/c1cc2c(cc1Br)OCO2,?,-12%,11µM*,0%
COc1cc(OC)cc(C(=O)N/N=C/c2ccc(OC)c(COc3ccc(F)cc3)c2)c1,4µM*,-16%[46.1 µM],?,0%
COc1ccccc1N1CCN(C(=O)CCC(=O)O)CC1,5%,-10%,-13%,0%
COc1cc(N=c2ssnc2Cl)cc(OC)c1OC,?,?,16µM*,4%
Cc1cccc(OCCn2c(NC(=O)c3ccco3)nc3ccccc32)c1,1.4µM*,?,2µM*,0%
O=C(Nc1cccc(O)c1)c1noc2c1CCc1ccccc1-2,0.35µM*,-10%[46.1 µM],1.4µM*,0%
CC1=NN(C(=O)COc2ccccc2C)C(O)(c2ccc(Cl)cc2)C1 (stereo not given),14µM*,-16%[46.1 µM],7.9µM*,0%
Cc1ccc(C(O)(C(=O)NNc2ccc3ccccc3n2)c2ccc(C)cc2)cc1,10µM*,-13%,8.9µM*,0%
CC(C)(C)c1ccccc1OCCCCCn1ccnc1,18µM*,?,?,0%
O=C(/C=C\c1ccccc1[N+](=O)[O-])Nc1ccccc1,39%,-21%,22%,0%
SMILES,RORg inh,NPSR antag,VP16 counter,B2AR arrestin
CC(C)(C)NNC(=S)Nc1cccc(F)c1,0.63µM*,?,3.5µM*,?
Cc1ccc(N2C(=O)C3C(C2=O)C(C(=O)c2ccc(Cl)cc2)N2CCCC32)cc1 (stereo not given),?,-19%[46.1 µM],11%,0%
NC(N)=Nc1nc2cc([N+](=O)[O-])ccc2o1,-3%,-11%,-14%,0%
CC1(C)CC(=O)C2=C(C1)OC1=C(C(=O)CC(C)(C)C1)C2c1ccc(O)cc1O,3.2µM*,13µM*,6.3µM*,-1%
Cc1cc(C)c(-n2c(SCc3nc4ccccc4s3)n[nH]c2=O)c(C)c1,?,-52%,3.2µM*,0%
COC(=O)C/C=C\[C@@H](C)[C@@H](CO)NS(=O)(=O)c1ccc(C)cc1,13%[10 µM],.,9%[10 µM],.
O=C(c1csnn1)N1CCC2(CCCN(Cc3cc(C(F)(F)F)cc(C(F)(F)F)c3)C2)CC1,26%,.,-6%,.
Cc1ccc(C(=O)NNC(=O)c2cc3ccccc3cc2O)cc1,14µM*,.,?,0%

# High-throughput results as filed in PubChem.
